Measured values reported in the supplement of paper PMC7695840.

Experiments:
[1] = test system: Staphylococcus aureus MW2 delta-mecA (mecA-); assay: normalized GFP fluorescence (growth of mecA- strain) (fraction of control range); higher = more growth of mecA- strain; settings: compound concentration: 150 uM; cefoxitin: subinhibitory; fluorescent label: GFP
Outline: (§1)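 Single-replicate 1536-well plates carried 150 μM compound (1.5% DMSO), onto which 5 µL/well of a 1:1 mix of pre-induced S. aureus MW2 cells was dispensed: gene-carrying cells tagged with DsRed and deletion cells tagged with GFP, in LB with a subinhibitory antibiotic dose set daily. Incubation ran 20 h at 37 °C, 90% humidity, unshaken, followed by DsRed (540/590) and GFP (485/520) reads. Per-plate scaling of each channel used single-strain control medians, and plates with high untreated ratios and rows with DsRed/GFP >10 were excluded.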

[2] = test system: Staphylococcus aureus MW2 (mecA+); assay: normalized DsRed fluorescence (growth of mecA+ strain) (fraction of control range); higher = more growth of mecA+ strain; settings: compound concentration: 150 uM; cefoxitin: subinhibitory; fluorescent label: DsRed
Outline: as §1

| Structure (SMILES) | normalized GFP fluorescence [1] | normalized DsRed fluorescence [2] |
| --- | --- | --- |
| CCCc1nc(C(C)(C)O)c(C(=O)OCc2oc(=O)oc2C)n1Cc1ccc(-c2ccccc2-c2nnn[nH]2)cc1 | 0.0265 | 0.605 |
| O=c1[nH]cnc2c1ncn2[C@@H]1O[C@H](CO)[C@@H](O)[C@H]1O [Inosine] | 0.197 | 0.97 |
| CC(COc1ccccc1)N(CCCl)Cc1ccccc1 (stereo not given) | 0.632 | 0.449 |
| COc1ccc([C@@H]2Sc3ccccc3N(CCN(C)C)C(=O)[C@@H]2OC(C)=O)cc1 | 0.124 | 0.612 |
| CCC(=O)NCC[C@@H]1CCc2ccc3c(c21)CCO3 | 0.8 | 0.671 |
